# Measured values as given in publication PMC7862700, “An all-to-all approach to the identification of sequence-specific readers for epigenetic DNA modifications on cytosine”.
# What was measured:
# Assay in all cases: DAPPL (digital affinity profiling via proximity ligation, sequencing); 10 mM Tris-HCl pH 7.5, 50 mM NaCl, 1 mM DTT, 4% glycerol, room temperature, 30 min; GST-TFs on glutathione beads, 16-mer random dsDNA library, 0.1% formaldehyde crosslink after washing; high values mean tight binding
# FLI1 = biological target: T1, FLI1 (Homo sapiens, UniProt Q01543 1-452); details: protein: recombinant; tags: N-terminal GST; dsDNA, one strand shown
# T1 sequence: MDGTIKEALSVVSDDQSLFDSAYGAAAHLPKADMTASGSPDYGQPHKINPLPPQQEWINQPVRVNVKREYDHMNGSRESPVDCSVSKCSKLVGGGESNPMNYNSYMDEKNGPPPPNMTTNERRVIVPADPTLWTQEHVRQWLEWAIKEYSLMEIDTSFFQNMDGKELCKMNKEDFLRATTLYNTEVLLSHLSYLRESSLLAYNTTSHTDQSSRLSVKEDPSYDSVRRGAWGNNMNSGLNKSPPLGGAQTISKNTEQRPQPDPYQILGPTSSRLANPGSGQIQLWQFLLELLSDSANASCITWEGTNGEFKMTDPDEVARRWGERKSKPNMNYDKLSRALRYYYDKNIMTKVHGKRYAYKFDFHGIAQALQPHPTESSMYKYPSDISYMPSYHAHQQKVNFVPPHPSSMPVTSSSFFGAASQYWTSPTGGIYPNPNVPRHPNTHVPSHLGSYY
# Summary of the method: (§1)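 In yeast, human transcription factors were expressed with a GST fusion, then pulled down on glutathione beads and given DNA barcodes. Pooled with a tag-only sample, they were exposed to 200 nmole of a 16-mer random double-stranded DNA library (Tris/NaCl/DTT/glycerol buffer, room temperature, 30 min), washed, crosslinked with 0.1% formaldehyde, proximity-ligated using BsaI/T4 ligase for 1 h at 37 °C, PCR-amplified and read on an Illumina NextSeq500. Each hexamer's frequency of reads for a factor, divided by the matching frequency for the tag-only sample, gives the binding signal.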
# ELK1 = biological target: T2, ELK1 (Homo sapiens, UniProt P19419 1-428); details: protein: recombinant; tags: N-terminal GST; dsDNA, one strand shown
# T2 sequence: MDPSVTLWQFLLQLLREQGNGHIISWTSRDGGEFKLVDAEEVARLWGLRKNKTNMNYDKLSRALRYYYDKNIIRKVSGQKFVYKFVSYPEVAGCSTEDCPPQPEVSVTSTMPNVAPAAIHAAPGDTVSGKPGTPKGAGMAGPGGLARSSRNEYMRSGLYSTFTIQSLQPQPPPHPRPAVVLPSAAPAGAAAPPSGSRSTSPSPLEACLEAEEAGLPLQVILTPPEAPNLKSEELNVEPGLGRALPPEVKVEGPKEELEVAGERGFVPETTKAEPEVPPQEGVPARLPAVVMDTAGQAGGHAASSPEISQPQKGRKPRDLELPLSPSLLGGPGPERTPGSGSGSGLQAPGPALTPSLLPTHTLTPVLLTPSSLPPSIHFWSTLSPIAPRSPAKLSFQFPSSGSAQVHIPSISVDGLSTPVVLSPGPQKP
# Summary of the method: as §1
# GABPA = biological target: T3, GABPA (Homo sapiens, UniProt Q06546 1-454); details: protein: recombinant; tags: N-terminal GST; dsDNA, one strand shown
# T3 sequence: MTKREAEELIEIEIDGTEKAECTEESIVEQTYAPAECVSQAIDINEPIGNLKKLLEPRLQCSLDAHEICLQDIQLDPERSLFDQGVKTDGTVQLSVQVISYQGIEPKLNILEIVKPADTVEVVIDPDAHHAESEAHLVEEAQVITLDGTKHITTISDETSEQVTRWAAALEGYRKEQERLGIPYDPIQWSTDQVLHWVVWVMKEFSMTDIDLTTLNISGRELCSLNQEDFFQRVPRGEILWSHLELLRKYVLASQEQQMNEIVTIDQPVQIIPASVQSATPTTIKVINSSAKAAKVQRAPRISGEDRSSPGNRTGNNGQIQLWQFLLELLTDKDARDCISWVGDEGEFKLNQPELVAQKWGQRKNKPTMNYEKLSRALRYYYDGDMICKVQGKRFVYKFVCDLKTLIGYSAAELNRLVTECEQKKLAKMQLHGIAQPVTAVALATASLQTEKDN
# Summary of the method: as §1
# ERG = biological target: T4, ERG (Homo sapiens, UniProt P11308 1-479); details: protein: recombinant; tags: N-terminal GST; dsDNA, one strand shown
# T4 sequence: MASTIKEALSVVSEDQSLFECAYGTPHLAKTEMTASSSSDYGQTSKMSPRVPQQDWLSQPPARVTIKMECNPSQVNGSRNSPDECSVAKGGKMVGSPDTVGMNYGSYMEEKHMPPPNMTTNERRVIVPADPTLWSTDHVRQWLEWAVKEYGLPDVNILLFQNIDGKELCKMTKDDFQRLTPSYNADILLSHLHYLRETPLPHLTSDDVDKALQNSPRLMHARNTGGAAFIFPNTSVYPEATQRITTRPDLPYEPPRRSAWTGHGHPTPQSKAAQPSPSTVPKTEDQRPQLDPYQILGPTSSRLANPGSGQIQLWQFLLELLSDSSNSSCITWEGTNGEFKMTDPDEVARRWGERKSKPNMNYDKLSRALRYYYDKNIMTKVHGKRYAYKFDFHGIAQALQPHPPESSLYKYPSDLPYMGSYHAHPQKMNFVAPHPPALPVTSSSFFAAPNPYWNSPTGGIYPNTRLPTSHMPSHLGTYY
# Summary of the method: as §1
# ELF1 = ELF1 (Homo sapiens, UniProt P32519 1-619); details: protein: recombinant; tags: N-terminal GST; dsDNA, one strand shown
# Summary of the method: as §1
# EHF = biological target: T5, EHF (Homo sapiens, UniProt Q9NZC4 1-300); details: protein: recombinant; tags: N-terminal GST; dsDNA, one strand shown
# T5 sequence: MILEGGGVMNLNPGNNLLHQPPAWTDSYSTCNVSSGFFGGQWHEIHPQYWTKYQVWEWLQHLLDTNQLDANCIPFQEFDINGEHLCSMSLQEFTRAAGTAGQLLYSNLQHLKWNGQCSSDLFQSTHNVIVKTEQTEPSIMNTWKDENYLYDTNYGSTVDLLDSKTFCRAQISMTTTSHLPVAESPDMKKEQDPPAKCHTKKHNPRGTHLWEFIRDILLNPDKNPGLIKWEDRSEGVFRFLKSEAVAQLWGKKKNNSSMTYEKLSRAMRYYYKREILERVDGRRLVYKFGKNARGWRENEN
# Summary of the method: as §1
# SPI1 = SPI1 (Homo sapiens, UniProt P17947 1-270); details: protein: recombinant; tags: N-terminal GST; dsDNA, one strand shown
# Summary of the method: as §1
# SPIB = SPIB (Homo sapiens, UniProt Q01892 1-262); details: protein: recombinant; tags: N-terminal GST; dsDNA, one strand shown
# Summary of the method: as §1
# ELK3 = biological target: T6, ELK3 (Homo sapiens, UniProt P41970 1-407); details: protein: recombinant; tags: N-terminal GST; dsDNA, one strand shown
# T6 sequence: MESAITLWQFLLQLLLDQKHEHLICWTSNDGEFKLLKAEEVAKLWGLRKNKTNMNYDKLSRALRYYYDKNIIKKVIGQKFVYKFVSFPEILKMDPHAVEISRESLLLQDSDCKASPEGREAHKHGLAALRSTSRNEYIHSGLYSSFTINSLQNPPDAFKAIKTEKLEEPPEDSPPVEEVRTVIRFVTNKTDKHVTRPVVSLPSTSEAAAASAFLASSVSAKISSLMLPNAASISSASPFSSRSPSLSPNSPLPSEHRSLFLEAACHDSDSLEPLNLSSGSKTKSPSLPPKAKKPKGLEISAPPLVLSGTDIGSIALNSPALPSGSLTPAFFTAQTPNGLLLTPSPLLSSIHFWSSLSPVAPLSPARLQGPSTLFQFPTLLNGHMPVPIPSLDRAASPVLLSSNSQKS
# Summary of the method: as §1
# FEV = biological target: T7, FEV (Homo sapiens, UniProt Q99581 1-238); details: protein: recombinant; tags: N-terminal GST; dsDNA, one strand shown
# T7 sequence: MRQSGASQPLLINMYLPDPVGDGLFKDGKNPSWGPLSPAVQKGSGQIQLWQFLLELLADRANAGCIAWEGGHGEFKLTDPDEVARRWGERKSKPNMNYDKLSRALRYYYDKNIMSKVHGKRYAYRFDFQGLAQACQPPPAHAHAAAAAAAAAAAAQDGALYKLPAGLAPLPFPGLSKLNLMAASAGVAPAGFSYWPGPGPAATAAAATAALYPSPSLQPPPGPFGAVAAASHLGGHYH
# Summary of the method: as §1
# ETV5 = ETV5 (Homo sapiens, UniProt P41161 1-510); details: protein: recombinant; tags: N-terminal GST; dsDNA, one strand shown
# Summary of the method: as §1
# HSF1 = HSF1 (Homo sapiens, UniProt Q00613 1-529); details: protein: recombinant; tags: N-terminal GST; chain copies: 3; dsDNA, one strand shown
# Summary of the method: as §1
# SPIC = biological target: T8, SPIC (Homo sapiens, UniProt Q8N5J4 1-248); details: protein: recombinant; tags: N-terminal GST; dsDNA, one strand shown
# T8 sequence: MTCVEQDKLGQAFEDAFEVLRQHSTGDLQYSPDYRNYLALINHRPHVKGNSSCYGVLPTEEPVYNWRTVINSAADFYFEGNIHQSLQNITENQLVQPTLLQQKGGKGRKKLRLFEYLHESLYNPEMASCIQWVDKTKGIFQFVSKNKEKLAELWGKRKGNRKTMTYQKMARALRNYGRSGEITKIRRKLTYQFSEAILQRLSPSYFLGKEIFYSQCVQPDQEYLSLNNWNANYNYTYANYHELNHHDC
# Summary of the method: as §1
# ELF4 = ELF4 (Homo sapiens, UniProt Q99607 1-663); details: protein: recombinant; tags: N-terminal GST; dsDNA, one strand shown
# Summary of the method: as §1
# ELK4 = biological target: T9, ELK4 (Homo sapiens, UniProt P28324-2 1-405); details: protein: recombinant; tags: N-terminal GST; dsDNA, one strand shown
# T9 sequence: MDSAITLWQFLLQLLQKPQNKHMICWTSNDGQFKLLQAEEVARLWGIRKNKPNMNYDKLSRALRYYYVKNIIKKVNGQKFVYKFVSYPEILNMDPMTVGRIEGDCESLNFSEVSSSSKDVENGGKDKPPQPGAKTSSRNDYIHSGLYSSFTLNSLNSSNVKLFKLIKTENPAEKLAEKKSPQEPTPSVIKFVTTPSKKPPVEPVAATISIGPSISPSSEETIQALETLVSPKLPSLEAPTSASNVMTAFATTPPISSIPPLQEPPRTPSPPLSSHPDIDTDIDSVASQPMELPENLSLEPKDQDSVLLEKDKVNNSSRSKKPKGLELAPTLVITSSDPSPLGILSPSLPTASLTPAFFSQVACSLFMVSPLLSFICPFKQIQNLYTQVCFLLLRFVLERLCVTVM
# Summary of the method: as §1
# ETV2 = biological target: T10, ETV2 (Homo sapiens, UniProt O00321 1-342); details: protein: recombinant; tags: N-terminal GST; dsDNA, one strand shown
# T10 sequence: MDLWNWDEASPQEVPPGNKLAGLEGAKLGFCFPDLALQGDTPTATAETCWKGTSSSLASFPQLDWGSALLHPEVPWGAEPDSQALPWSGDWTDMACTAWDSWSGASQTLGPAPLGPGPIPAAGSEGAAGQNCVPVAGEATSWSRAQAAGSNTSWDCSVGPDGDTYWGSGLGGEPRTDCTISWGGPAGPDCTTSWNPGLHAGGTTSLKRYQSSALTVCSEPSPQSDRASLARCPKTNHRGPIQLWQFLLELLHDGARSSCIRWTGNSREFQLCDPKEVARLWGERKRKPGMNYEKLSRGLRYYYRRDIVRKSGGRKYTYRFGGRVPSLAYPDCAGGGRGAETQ
# Summary of the method: as §1
# ELF3 = biological target: T11, ELF3 (Homo sapiens, UniProt P78545 1-371); details: protein: recombinant; tags: N-terminal GST; dsDNA, one strand shown
# T11 sequence: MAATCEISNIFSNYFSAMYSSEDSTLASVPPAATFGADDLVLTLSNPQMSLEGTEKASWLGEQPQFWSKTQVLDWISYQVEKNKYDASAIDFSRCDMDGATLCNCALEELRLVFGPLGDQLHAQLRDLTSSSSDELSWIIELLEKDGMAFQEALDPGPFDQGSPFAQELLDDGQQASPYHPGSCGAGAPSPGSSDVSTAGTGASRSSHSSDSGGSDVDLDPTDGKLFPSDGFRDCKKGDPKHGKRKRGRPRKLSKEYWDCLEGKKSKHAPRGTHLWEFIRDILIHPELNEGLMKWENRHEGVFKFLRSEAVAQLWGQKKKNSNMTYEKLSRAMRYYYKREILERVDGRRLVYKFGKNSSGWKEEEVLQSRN
# Summary of the method: as §1
# CRX = CRX (Homo sapiens, UniProt O43186 1-299); details: protein: recombinant; tags: N-terminal GST; dsDNA, one strand shown
# Summary of the method: as §1
# ETV1 = ETV1 (Homo sapiens, UniProt P50549 1-477); details: protein: recombinant; tags: N-terminal GST; dsDNA, one strand shown
# Summary of the method: as §1
# Chain of HSF1 (Q00613 whole entry): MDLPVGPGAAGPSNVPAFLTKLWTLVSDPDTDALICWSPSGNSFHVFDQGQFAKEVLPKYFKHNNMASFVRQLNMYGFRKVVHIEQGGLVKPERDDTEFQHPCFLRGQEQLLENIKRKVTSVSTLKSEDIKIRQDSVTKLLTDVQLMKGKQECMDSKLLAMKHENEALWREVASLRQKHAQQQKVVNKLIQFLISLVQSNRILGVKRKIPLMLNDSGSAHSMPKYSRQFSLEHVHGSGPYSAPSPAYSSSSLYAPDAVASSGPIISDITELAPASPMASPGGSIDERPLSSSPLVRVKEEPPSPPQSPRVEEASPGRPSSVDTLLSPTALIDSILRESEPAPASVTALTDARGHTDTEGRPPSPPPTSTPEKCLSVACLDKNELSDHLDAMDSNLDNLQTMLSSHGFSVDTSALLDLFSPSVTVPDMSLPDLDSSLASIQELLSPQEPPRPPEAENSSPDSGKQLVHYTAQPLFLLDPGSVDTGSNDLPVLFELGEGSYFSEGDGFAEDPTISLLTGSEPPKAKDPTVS
# Chain of CRX (O43186 whole entry): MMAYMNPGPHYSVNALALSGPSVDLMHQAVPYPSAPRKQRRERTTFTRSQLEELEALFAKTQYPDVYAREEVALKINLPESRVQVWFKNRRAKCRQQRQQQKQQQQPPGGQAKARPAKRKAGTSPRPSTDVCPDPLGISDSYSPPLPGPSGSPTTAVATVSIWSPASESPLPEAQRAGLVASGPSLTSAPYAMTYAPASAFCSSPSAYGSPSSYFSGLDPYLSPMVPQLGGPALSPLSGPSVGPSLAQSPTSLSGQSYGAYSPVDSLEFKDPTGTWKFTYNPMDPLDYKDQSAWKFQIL
# Chain of ELF1 (P32519 whole entry): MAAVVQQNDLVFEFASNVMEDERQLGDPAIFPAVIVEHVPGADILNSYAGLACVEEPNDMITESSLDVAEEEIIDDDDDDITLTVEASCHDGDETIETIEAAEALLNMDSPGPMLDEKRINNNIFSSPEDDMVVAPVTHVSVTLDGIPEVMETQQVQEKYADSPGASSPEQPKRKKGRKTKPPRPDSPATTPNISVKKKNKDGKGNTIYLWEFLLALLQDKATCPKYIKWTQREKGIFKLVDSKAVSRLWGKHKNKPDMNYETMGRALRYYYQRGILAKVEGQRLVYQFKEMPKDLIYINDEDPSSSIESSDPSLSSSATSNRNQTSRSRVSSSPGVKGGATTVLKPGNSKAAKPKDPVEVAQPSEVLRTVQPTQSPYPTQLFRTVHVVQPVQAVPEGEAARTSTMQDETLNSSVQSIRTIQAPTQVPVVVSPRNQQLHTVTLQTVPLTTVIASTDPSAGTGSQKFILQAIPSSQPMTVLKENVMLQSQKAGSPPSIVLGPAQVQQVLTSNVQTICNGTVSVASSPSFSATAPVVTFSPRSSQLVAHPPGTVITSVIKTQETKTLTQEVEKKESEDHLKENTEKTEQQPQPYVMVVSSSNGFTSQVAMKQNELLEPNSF
# Chain of ETV5 (P41161 whole entry): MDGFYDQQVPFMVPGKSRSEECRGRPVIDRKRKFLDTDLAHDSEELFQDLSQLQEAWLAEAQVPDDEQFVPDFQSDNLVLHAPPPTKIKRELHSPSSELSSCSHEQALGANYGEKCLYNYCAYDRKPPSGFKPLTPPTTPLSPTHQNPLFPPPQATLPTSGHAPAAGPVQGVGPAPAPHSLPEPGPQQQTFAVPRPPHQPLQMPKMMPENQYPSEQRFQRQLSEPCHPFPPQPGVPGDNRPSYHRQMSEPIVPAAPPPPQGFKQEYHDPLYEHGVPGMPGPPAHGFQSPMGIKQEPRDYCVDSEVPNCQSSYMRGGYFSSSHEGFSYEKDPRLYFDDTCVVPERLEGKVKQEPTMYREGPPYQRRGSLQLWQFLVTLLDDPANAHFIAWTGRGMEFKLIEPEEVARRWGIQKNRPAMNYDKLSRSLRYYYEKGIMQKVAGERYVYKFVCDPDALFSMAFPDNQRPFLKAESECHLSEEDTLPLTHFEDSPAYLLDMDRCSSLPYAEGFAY
# Chain of ELF4 (Q99607 whole entry): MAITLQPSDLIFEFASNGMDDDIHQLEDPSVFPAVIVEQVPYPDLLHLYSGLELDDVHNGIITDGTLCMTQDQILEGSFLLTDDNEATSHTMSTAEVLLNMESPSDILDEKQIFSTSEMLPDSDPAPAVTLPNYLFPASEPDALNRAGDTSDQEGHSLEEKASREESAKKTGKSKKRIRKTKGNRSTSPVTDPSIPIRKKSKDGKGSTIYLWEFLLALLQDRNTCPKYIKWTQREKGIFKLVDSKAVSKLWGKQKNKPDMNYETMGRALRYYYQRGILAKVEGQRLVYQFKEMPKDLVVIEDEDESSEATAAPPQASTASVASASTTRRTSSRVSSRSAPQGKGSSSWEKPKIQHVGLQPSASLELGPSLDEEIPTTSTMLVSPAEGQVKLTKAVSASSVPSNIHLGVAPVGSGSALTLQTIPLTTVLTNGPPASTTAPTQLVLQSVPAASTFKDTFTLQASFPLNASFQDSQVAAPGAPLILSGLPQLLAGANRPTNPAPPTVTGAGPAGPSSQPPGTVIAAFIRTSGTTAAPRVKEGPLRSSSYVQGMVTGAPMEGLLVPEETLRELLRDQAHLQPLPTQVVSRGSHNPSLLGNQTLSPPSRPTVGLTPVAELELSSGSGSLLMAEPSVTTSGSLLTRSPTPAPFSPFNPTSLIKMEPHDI
# Chain of SPIB (Q01892 whole entry): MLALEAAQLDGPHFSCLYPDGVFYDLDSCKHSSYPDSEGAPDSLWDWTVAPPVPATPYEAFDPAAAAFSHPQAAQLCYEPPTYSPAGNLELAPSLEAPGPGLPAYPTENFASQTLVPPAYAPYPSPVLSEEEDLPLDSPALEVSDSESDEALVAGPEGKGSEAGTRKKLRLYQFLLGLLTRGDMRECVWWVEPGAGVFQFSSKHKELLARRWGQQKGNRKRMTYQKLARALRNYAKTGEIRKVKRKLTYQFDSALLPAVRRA
# Chain of ETV1 (P50549 whole entry): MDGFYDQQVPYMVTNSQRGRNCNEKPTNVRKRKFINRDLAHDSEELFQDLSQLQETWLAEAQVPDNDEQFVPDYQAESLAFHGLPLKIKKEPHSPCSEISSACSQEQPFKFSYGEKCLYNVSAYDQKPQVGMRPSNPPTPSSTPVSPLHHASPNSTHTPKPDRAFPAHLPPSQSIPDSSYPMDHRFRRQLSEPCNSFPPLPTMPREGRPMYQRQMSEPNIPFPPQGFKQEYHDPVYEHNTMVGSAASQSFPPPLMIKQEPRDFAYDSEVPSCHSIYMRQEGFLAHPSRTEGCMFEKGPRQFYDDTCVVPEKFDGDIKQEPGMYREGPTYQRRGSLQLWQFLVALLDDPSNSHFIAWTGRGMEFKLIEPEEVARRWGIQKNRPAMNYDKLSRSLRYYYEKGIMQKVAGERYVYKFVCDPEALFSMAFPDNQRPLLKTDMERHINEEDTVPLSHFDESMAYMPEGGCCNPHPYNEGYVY
sequence,measurement,setting,value
ATTAAT,binding signal,FLI1,"1.23 fold enrichment (6-mer frequency, TF over GST control)"
same,binding signal,ELK1,"1.24 fold enrichment (6-mer frequency, TF over GST control)"
same,binding signal,GABPA,"1.29 fold enrichment (6-mer frequency, TF over GST control)"
same,binding signal,ERG,"1.21 fold enrichment (6-mer frequency, TF over GST control)"
same,binding signal,ELF1,"1.23 fold enrichment (6-mer frequency, TF over GST control)"
same,binding signal,EHF,"1.2 fold enrichment (6-mer frequency, TF over GST control)"
same,binding signal,SPI1,"1.21 fold enrichment (6-mer frequency, TF over GST control)"
same,binding signal,SPIB,"1.24 fold enrichment (6-mer frequency, TF over GST control)"
same,binding signal,ELK3,"1.26 fold enrichment (6-mer frequency, TF over GST control)"
same,binding signal,FEV,"1.16 fold enrichment (6-mer frequency, TF over GST control)"
same,binding signal,ETV5,"1.26 fold enrichment (6-mer frequency, TF over GST control)"
same,binding signal,HSF1,"2.47 fold enrichment (6-mer frequency, TF over GST control)"
same,binding signal,SPIC,"1.18 fold enrichment (6-mer frequency, TF over GST control)"
same,binding signal,ELF4,"1.19 fold enrichment (6-mer frequency, TF over GST control)"
same,binding signal,ELK4,"1.23 fold enrichment (6-mer frequency, TF over GST control)"
same,binding signal,ETV2,"1.25 fold enrichment (6-mer frequency, TF over GST control)"
same,binding signal,ELF3,"1.05 fold enrichment (6-mer frequency, TF over GST control)"
same,binding signal,CRX,"3.95 fold enrichment (6-mer frequency, TF over GST control)"
same,binding signal,ETV1,"1.25 fold enrichment (6-mer frequency, TF over GST control)"
